Data as given in PubChem BioAssay AID493072 (Broad Institute, 2011).
Potency and affinity values are given separately. Activity calls are given as the source filed them.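 The calls were made as follows: active = signal drops and a fitted half-effect dose is at or below ten times that sample's top valid dose; inconclusive = flat fit with a moderate drop, or a poor fit; inactive = the rest.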

Assay: inhibitors of AI-2 quorum sensing in V. harveyi, dose response, LuxS, LuxPQ, dry powder, set 2 (AID 493072)

In the case of `CCc1ccc(C(=O)Nc2ccc(Br)cn2)cc1`, the outcome is reported as “inactive”.
